Source: PubChem
RGS8-Gao = modulates binding of RGS8 to human Galphao; response (percent of control binding), % at 10 µM; hit rate 0.34% among 220,000; P09471; multiplexed bead flow cytometry; actives lie on both sides; in the data active = response below about 60% or above about 140%; inactive = in between;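 also: Galphao activated as the GDP aluminium fluoride complex binding bead-coupled RGS8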
Target sequence (P09471 whole entry, looked up): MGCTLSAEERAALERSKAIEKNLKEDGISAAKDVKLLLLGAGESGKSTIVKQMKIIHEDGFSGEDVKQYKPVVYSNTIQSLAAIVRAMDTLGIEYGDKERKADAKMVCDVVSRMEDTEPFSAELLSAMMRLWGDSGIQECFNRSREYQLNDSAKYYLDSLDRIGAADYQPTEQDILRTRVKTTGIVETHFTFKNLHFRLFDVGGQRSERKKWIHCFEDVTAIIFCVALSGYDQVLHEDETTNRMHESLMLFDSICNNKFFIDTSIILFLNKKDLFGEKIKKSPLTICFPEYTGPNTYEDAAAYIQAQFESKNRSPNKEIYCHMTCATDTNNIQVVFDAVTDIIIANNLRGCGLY
RGS16-Gao = regulators of human RGS16-Galphao interaction; AID 1441; binding response (% of control), % at 10 µM; bead-based flow cytometry RGS16-Galphao binding, fluorescence; actives lie on both sides; hit rate 0.38% among 220,000; O15492+P09471;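 also: Galphao activated by GDP with aluminum fluoride before binding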
RGS4-Gao reg = human RGS4-Galphao interaction regulation | P09471 | Multiplexed bead flow cytometry, RGS4-Galphao binding; actives lie on both sides | binding response (% of control), % at 10 µM | hit rate 0.33% among 220,000; in the data active = binding response below about 49% or above about 150%; inactive = in between;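 also: fluorescent Galphao activated with aluminum fluoride binding bead-coupled RGS4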
RGS7-Gao reg = human RGS7-Galphao interaction regulation | AID 1439 | hit rate 0.35% among 220,000 | Multiplexed bead flow cytometry, RGS7-Galphao binding; actives lie on both sides | P09471 | binding response (% of control), % at 10 µM; in the data active = binding response below about 49% or above about 150%; inconclusive = no clear call, values can overlap the other calls; inactive = in between;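 also: fluorescent Galphao held in activated GDP-AlF4 state binding bead-coupled RGS7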
GSH bead fluor = GSH bead compound fluorescence profile. GSH beads flow cytometry, compound fluorescence 488/530 nm; active compounds read high. fluorescence (KMESF) at 10 µM. hit rate 0.25% among 190,000. AID 1776; in the data active = fluorescence above about 89;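 also: glutathione beads carrying GST-tagged Bcl family fusion proteins plus one bare bead set; values are compound well signal with DMSO vehicle wells as background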
Avidin bead fluor = avidin bead compound fluorescence profile; Avidin beads, compound fluorescence 488/530 nm, flow cytometry; active compounds read high; fluorescence (KMESF) at 10 µM; hit rate 0.38% among 220,000; in the data active = fluorescence above about 47
RGS-Gao = RGS4-Galphao interaction regulator (human); shares compounds with RGS16-Gao; multiplexed bead flow cytometry, RGS–Galpha-o binding; RGS4–Galpha-o binding response, % at 10 µM; hit rate 99% among 1,600;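 also: fluorescently labeled Galpha-o bound to GDP with aluminium fluoride binding biotinylated RGS beads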
Target sequence (P09471 whole entry, looked up): as above
Target sequence (P49798 whole entry, looked up): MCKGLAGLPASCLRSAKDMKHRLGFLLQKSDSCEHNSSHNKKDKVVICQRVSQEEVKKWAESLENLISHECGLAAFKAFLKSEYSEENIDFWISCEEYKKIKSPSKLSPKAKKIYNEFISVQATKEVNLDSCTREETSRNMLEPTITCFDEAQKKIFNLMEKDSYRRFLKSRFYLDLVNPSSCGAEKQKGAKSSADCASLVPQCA
Avidin counter = counter-screen: compounds disrupting biotin binding to avidin beads; shares compounds with RGS16-Gao; streptavidin beads, fluorescein-biotin binding, flow cytometry; inhibition, % at 10 µM; 1,700 tested, under 10 active; AID 1783;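 active = inhibition above 50%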;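 also: median green fluorescence of gated singlet beads compared with DMSO control wells; 0% = DMSO wells and 100% = complete loss of bead fluorescence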
RGS8-Gao single = confirmation of regulators of human RGS8-Galphao interaction | shares compounds with RGS16-Gao | binding response (% of control), % at 10 µM | hit rate 3% among 1,700 | bead-based flow cytometry RGS8-Galphao binding, fluorescence; actives lie on both sides; in the data active = binding response below about 72% or above about 130%; inactive = in between;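 also: Galphao activated as GDP AlF4 complex before binding bead RGS8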
RGS7-Gao single = RGS7-Galphao interaction regulation, single point confirmation; shares compounds with RGS16-Gao; bead-based flow cytometry RGS7-Galphao binding; actives lie on both sides; response (percent of control binding), % at 10 µM; hit rate 7.8% among 1,700; in the data active = response below about 75% or above about 130%; inactive = in between;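 also: fluorescent Galphao activated with GDP and aluminum fluoride binding bead-coupled RGS7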
RGS16-Gao single = RGS16-Galphao interaction regulation, single point confirmation | shares compounds with RGS16-Gao | response (% of control binding), % at 10 µM | bead-based flow cytometry, RGS16-Galphao binding; actives lie on both sides | hit rate 4% among 1,700; in the data active = response below about 74% or above about 130%; inactive = in between;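 also: Galphao activated as the GDP aluminium fluoride complex binding bead-coupled RGS16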
RGS4-Gao single = confirmation of regulators of human RGS4-Galphao interaction. shares compounds with RGS16-Gao. RGS4-Galphao binding, multiplexed bead flow cytometry; actives lie on both sides. binding response (% of control), % at 10 µM. hit rate 4% among 1,700; in the data active = binding response below about 74% or above about 130%; inactive = in between
RGS19-Gao conf = confirmation of regulators of human RGS19-Galphao interaction; shares compounds with RGS16-Gao; bead-based flow cytometry RGS19-Galphao binding; actives lie on both sides; response (percent of control binding), % at 10 µM; hit rate 5% among 1,700; AID 1841; in the data active = response below about 50% or above about 160%; inactive = in between;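 also: 100% = no compound control and 0% = blank background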
Numbers without * were called inactive; [ ] = dose if it differs, or a comment. Hits are enriched below; roughly 1.2% of the tested compounds scored in any of these assays. Unless noted, no rule for the calls is given here.

Screening COc1ccc(CNC(=O)NCc2ccc(OC)c(OC)c2)cc1OC returned RGS8-Gao 105, RGS16-Gao 137, RGS4-Gao reg 115, RGS7-Gao reg 157*[activator], GSH bead fluor 37, Avidin bead fluor 64*, RGS-Gao 115*, Avidin counter -1, RGS8-Gao single 96, RGS7-Gao single 97, RGS16-Gao single 97, RGS4-Gao single 97 and RGS19-Gao conf 94.
`O=C(Nc1ccc(O)cc1C(=O)O)c1cccs1` gave RGS8-Gao 103, RGS16-Gao 109, RGS4-Gao reg 99, RGS7-Gao reg 98, GSH bead fluor 56 and Avidin bead fluor 25.
Cc1ccc(S(=O)(=O)/N=C(/Nc2ccc3[nH]c(=O)[nH]c3c2)c2ccc(F)cc2)cc1 was read as RGS8-Gao 99, RGS16-Gao 100, RGS4-Gao reg 104, RGS7-Gao reg 152*[activator], GSH bead fluor 14, Avidin bead fluor 37, RGS-Gao 104*, Avidin counter -1, RGS8-Gao single 107, RGS7-Gao single 102, RGS16-Gao single 117, RGS4-Gao single 105 and RGS19-Gao conf 116.
For O=C(Nc1ccccc1)Nc1nccs1 the results were RGS8-Gao 103, RGS16-Gao 101, RGS4-Gao reg 98, RGS7-Gao reg 97, GSH bead fluor 14 and Avidin bead fluor 34.
`CC(C)CNC(=O)COC(=O)CCC(=O)c1ccc(Cl)cc1` gave RGS8-Gao 96, RGS16-Gao 81, RGS4-Gao reg 96, RGS7-Gao reg 99, GSH bead fluor 12 and Avidin bead fluor 7.
`C/C(=C\C(=O)C(F)(F)F)Nc1ccc(C)cc1` gave RGS8-Gao 166*[activator], RGS16-Gao 598, RGS4-Gao reg 120, RGS7-Gao reg 117, GSH bead fluor 12, Avidin bead fluor 5, RGS-Gao 120*, Avidin counter 0, RGS8-Gao single 99, RGS7-Gao single 101, RGS16-Gao single 97, RGS4-Gao single 99 and RGS19-Gao conf 104.
For Cc1nc2ccccc2nc1N/N=C/c1ccc(O)cc1 the results were RGS8-Gao 99, RGS16-Gao 96, RGS4-Gao reg 97, RGS7-Gao reg inconclusive and Avidin bead fluor 7.
`Cc1ccc(NC2=C/C(=N/S(=O)(=O)c3cccs3)c3ccccc3C2=O)cc1C` gave RGS8-Gao 100, RGS16-Gao 96, RGS4-Gao reg 100, RGS7-Gao reg 99, GSH bead fluor 14 and Avidin bead fluor 3.
For CC1CCc2nc(NC(=O)CCSc3ccccc3)sc2C1 (stereo unspecified) the results were RGS8-Gao 70, RGS16-Gao 20*, RGS4-Gao reg 79, RGS7-Gao reg 79, GSH bead fluor 20, Avidin bead fluor 5, RGS-Gao 79*, Avidin counter 2, RGS8-Gao single 102, RGS7-Gao single 102, RGS16-Gao single 102, RGS4-Gao single 102 and RGS19-Gao conf 108.
`C/C(=N/NC(=O)c1cc(O)c(O)c(O)c1)c1ccc([N+](=O)[O-])cc1` gave RGS8-Gao 8.8*, RGS16-Gao -2.4*, RGS4-Gao reg 21*, RGS7-Gao reg 6.2*, GSH bead fluor 9, Avidin bead fluor 0, Avidin counter 0, RGS8-Gao single 82, RGS7-Gao single 76, RGS16-Gao single 83, RGS4-Gao single 90 and RGS19-Gao conf 83.
Screening COc1cc2c3c(c1OC)C1(C=CC(=O)C=C1)CC3N(C(=O)c1ccccc1)CC2 (stereo unspecified) returned RGS8-Gao 97, RGS16-Gao 103, RGS4-Gao reg 105, RGS7-Gao reg 156*[activator], GSH bead fluor 12, Avidin bead fluor 120* and RGS-Gao 105*.
For N/C(Cc1ccccc1)=N\OC(=O)c1cccc2ccccc12 the results were RGS8-Gao 99, RGS16-Gao 101, RGS4-Gao reg 96, RGS7-Gao reg 96, GSH bead fluor 11 and Avidin bead fluor 1.
COc1ccc(-n2c(C)c([N+](=O)[O-])c3ccc(O)c(CN4CCCCC4)c32)cc1 was read as RGS8-Gao 92, RGS16-Gao -307, RGS4-Gao reg 25*, RGS7-Gao reg 79, GSH bead fluor 10, Avidin bead fluor 8, Avidin counter 0, RGS8-Gao single 101, RGS7-Gao single 108, RGS16-Gao single 100, RGS4-Gao single 103 and RGS19-Gao conf 84.
For COc1ccc(C(=O)Nc2ccc(-c3nnn(CC(=O)NCc4ccco4)n3)cc2)cc1 the results were RGS8-Gao 102, RGS16-Gao 100, RGS4-Gao reg 99, RGS7-Gao reg inconclusive and Avidin bead fluor 8.
COc1ccc2c(=O)c(Oc3ccc(C(=O)O)cc3)c(C(F)(F)F)oc2c1 was read as RGS8-Gao 104, RGS16-Gao 104, RGS4-Gao reg 103, RGS7-Gao reg inconclusive, GSH bead fluor 15 and Avidin bead fluor 10.
Screening Cc1ccccc1NC(=O)Cn1nnc(-c2ccc(CN3CCC(C)CC3)cc2)n1 returned RGS8-Gao 105, RGS16-Gao 102, RGS4-Gao reg 103, RGS7-Gao reg inconclusive and Avidin bead fluor 8.
`COCc1cc(/C=N\NC(=O)Cc2ccc(OC)cc2)ccc1OC` gave RGS8-Gao 70, RGS16-Gao 21*, RGS4-Gao reg 92, RGS7-Gao reg 98, GSH bead fluor 10, Avidin bead fluor 1, RGS-Gao 92*, Avidin counter -1, RGS8-Gao single 103, RGS7-Gao single 103, RGS16-Gao single 100, RGS4-Gao single 100 and RGS19-Gao conf 109.
